Inconclusive results are not listed. A call without a number means that no potency is given here. Active and inactive are the calls of the source. Calls come from the whole dose curve; as a rule, active = well fitted cell-killing curve with a large enough effect; inconclusive = small, poorly fitted or top-dose-only effect; inactive = flat fitted curve, though single readings scatter.
Potency is the fitted concentration of half-maximal effect.

This assay is described as follows: Cell Viability - LYMP2-024 (AID 988). Note: nearly all actives have a fitted effect of over 60% in size. The conditions noted are these: LYMP2-024 lymphoblastoid cell viability; series mostly up to 92.2 µM. An excerpt: NIH Chemical Genomics Center [NCGC]
NIH Molecular Libraries Screening Centers Network [MLSCN]
National Institutes of Environmental Health Sciences [NIEHS]
National Toxicology Program [NTP]
We have developed a 1536-well cell-based assay for quantitative high throughput screening (qHTS) against a number of cell lines to determine in vitro cytotoxicity of small molecules. This particular assay uses a human lymphoblastoid cell line (LYMP2-024) purchased from Coriell Institute for Medical Research.
NCGC Assay Protocol Summary:
The CellTiter-Glo luminescent cell viability assay (Promega) is a homogeneous method to measure the number of viable cells in culture. The end point readout of this assay is based on quantitation of intracellular ATP, an indicator of metabolic activity, using the luciferase reaction. Luciferase catalyzes the oxidation of beetle Luciferin to oxyluciferin and light in the presence of ATP. The luminescent signal is proportional to amount of ATP present.
Using the CellTiter-Glo luminescent cell viability assay, the amount of cellular ATP was measured in the lymphoblastoid cell line with complete culture medium following compound treatment for 24 hours. The assay was performed in opaque white Kalypsys 1536-well plates. In the screen, tetraoctylammonium bromide was used as positive control. Library compounds were measured for their ability to cause acute toxicity in the cell line, as reflected by a decrease in intracellular ATP levels, in a concentration-dependent manner. […] AC50 values were determined from concentration-response data modeled with the standard Hill equation.
qHTS protocol for CellTiter Glo lymphoblastoid cellular assay
[Step] [Parameter] [Value] [Description]
1. Reagent; 5 uL; 2500 lymphoblastoid cells/well
2. Time; 5 hr; 37 C incubation
4. Controls; 23 nL; Tetraoctylammonium bromide 6.4pM to 92 uM
5. Time; 24 hr; 37 C incubation
6. Reagent; 5 uL; CellTiter Glo reagent
7. Time; 30 min; Room Temperature
8. Detection; Luminescence; Viewlux plate reader
Keywords: cell viability, cytotoxicity, lymphoblastoid cell line, luminescence, NTPHTS, NTPHTS_NCGC, NIEHS, DSSTox, MLSMR, MLSCN, NIH Roadmap, qHTS, NCGC
With `CCCCOCCOCCOCc1cc2c(cc1CCC)OCO2`, the Potency entry is “inactive”. Take `CCCCNC(=O)NS(=O)(=O)c1ccc(C)cc1`: the Potency entry was “inactive”. For the molecule `Nc1ncn([C@@H]2O[C@H](CO)[C@@H](O)[C@H]2O)c(=O)n1`, the Potency is 15.8 µM (active).

Turning to `Nc1nc(N)c2nc(-c3ccccc3)c(N)nc2n1`, the Potency entry was “inactive”.

In the case of `COc1ccc(CN(CCN(C)C)c2ccccn2)cc1`, the Potency result was “inactive”. The entry for `NC(=O)N1c2ccccc2C=Cc2ccccc21` is “inactive”; for `O=c1[nH]c(=O)n([C@H]2C[C@H](O)[C@@H](CO)O2)cc1Br` it is “inactive”. Regarding `COc1cc(Cc2cnc(N)nc2N)cc(OC)c1OC`, the Potency entry was “inactive”. For `CN=C(NC#N)NCCSCc1nc[nH]c1C` the value was “inactive”; for `NC(=Nc1ccccc1)Nc1ccccc1`, “inactive”.

The record behind these values is PubChem BioAssay (NCATS).
